Results: the supplement of paper PMC11732987, “Enantioselective OTUD7B fragment discovery through chemoproteomics screening and high-throughput optimisation” (Communications Chemistry, 2025)

Legend:
Assay in all cases: log2 ratio of Biotin-Ahx-Ub-VS probe labelling (fragment/DMSO); higher = less target engagement (more negative = stronger competition), active = hit call of the paper (q ≤ 0.05, log2 ratio ≤ -1)
Settings in all cases: compound concentration: 200 uM; treatment time: 3 h
USP42 = molecular target: T1, USP42 (UniProt Q9H9J4)
T1 sequence (whole entry): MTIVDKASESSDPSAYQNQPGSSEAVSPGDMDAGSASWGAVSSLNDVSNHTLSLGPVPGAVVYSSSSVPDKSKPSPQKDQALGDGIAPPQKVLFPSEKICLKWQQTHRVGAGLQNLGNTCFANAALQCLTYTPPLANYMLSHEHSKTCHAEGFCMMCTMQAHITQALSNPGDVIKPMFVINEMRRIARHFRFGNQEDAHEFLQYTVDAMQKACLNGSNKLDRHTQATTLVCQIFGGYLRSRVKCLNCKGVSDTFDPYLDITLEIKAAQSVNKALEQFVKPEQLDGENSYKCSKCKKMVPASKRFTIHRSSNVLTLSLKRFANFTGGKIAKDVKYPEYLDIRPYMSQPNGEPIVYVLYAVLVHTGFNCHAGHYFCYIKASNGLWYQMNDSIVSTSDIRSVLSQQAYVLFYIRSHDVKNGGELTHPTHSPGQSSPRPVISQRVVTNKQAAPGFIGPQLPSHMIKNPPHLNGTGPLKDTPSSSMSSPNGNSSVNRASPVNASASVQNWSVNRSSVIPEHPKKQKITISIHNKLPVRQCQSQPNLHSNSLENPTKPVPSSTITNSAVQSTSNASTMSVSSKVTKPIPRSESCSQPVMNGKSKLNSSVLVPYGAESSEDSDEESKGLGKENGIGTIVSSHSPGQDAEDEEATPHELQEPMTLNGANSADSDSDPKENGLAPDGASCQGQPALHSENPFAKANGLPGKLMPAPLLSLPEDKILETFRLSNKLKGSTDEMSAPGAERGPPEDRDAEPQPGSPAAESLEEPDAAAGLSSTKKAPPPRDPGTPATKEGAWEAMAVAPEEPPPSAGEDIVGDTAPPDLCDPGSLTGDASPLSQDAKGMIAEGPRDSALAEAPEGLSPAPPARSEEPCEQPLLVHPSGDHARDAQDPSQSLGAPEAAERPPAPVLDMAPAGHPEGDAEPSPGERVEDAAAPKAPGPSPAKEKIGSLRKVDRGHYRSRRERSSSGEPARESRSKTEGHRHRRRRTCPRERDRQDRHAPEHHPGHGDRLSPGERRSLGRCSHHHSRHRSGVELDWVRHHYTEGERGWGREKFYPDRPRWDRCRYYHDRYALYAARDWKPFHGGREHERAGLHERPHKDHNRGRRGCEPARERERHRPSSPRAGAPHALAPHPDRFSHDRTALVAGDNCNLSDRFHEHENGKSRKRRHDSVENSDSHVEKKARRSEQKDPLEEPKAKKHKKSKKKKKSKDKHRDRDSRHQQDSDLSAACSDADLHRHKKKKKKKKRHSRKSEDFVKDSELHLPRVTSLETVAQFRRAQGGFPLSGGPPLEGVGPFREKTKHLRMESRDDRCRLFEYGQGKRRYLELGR
Summary of the method: (§1)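 HEK293T lysate (495 µg per sample, in Tris/CHAPS/IGEPAL buffer with protease inhibitors) was exposed in triplicate for 3 h to fragment at 200 µM or to vehicle, then to Biotin-Ahx-Ub-VS at 0.5 µM final for 1 h. Labelled DUBs were enriched on NeutrAvidin, digested with LysC and trypsin, and analysed by diaPASEF LC-MS/MS. Spectronaut label-free quantities were normalised to the global median, and values are average log2 ratios of fragment over vehicle from an unpaired t-test. Only proteins with ≥2 unique peptides were used.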

USP46 = USP46 (UniProt P62068)
Sequence of USP46 (P62068 whole entry): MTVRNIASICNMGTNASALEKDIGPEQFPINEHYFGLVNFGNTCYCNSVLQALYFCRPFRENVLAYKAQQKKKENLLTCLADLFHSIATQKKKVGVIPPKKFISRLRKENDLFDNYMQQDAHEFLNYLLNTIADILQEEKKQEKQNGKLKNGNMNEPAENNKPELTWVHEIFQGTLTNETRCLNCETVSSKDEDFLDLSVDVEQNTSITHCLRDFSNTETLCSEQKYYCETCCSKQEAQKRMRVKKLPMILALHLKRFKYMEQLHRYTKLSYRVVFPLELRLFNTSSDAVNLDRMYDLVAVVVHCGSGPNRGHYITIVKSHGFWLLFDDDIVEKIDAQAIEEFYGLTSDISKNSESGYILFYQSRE
Summary of the method: as §1

USP47 = molecular target: T2, USP47 (UniProt Q96K76)
T2 sequence (whole entry): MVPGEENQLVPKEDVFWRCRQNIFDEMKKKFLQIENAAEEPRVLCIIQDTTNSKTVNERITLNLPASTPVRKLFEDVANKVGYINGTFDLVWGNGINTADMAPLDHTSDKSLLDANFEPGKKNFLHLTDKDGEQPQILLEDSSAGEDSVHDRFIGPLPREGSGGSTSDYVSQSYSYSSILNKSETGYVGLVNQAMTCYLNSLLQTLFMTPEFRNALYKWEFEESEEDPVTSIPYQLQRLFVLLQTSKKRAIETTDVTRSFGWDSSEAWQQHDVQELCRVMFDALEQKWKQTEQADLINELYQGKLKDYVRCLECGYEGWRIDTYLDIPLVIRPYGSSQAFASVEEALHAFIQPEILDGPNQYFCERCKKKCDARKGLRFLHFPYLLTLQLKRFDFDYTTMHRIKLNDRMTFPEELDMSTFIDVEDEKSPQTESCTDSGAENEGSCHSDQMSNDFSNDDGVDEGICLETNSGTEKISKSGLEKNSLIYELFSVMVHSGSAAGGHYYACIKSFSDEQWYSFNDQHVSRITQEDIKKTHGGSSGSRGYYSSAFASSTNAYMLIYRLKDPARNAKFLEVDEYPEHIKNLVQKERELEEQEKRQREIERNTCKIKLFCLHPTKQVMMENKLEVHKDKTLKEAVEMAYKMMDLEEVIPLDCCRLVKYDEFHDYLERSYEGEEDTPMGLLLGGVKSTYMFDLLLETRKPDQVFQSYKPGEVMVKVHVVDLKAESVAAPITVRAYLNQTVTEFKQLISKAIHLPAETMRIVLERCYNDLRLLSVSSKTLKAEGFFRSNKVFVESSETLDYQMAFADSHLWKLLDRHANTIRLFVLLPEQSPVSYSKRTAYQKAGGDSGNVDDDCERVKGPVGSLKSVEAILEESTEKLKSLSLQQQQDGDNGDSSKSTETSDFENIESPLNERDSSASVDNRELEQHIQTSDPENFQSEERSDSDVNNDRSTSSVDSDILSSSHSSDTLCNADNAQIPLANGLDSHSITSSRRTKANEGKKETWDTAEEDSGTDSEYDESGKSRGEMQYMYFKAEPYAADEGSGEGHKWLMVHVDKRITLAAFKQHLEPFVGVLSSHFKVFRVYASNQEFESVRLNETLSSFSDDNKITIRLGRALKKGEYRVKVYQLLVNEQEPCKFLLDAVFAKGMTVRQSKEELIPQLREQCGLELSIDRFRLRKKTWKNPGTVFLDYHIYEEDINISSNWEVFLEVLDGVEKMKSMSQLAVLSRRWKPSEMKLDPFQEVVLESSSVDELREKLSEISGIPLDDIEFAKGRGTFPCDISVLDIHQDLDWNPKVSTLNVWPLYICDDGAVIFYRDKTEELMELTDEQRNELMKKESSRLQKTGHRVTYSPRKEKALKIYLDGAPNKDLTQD
Summary of the method: as §1

USP48 = molecular target: T3, USP48 (UniProt Q86UV5)
T3 sequence (whole entry): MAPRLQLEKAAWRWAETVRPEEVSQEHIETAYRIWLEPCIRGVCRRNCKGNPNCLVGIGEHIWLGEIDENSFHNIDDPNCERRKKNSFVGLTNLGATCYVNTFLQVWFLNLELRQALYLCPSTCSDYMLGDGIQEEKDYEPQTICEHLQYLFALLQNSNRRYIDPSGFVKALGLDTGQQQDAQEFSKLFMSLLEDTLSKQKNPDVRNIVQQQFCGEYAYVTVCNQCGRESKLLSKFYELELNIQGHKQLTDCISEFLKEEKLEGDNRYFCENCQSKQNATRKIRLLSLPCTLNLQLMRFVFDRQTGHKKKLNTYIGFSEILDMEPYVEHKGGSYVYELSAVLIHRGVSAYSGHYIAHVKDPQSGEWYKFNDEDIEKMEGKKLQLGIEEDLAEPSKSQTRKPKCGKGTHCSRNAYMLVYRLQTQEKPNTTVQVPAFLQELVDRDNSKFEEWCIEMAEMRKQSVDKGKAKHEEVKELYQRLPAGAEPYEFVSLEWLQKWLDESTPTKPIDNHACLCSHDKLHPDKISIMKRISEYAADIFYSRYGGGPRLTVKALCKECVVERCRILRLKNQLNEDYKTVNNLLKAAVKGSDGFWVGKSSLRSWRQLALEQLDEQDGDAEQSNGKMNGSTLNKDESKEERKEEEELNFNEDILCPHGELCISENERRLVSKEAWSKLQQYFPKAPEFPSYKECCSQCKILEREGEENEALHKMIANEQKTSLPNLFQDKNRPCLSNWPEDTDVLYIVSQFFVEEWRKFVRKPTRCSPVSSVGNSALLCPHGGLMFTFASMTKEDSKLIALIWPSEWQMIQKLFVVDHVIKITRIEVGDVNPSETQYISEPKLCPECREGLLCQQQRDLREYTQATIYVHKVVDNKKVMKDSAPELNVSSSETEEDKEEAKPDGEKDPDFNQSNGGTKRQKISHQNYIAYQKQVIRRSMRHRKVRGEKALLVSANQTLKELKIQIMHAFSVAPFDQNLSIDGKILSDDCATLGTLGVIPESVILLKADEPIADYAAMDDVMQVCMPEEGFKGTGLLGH
Summary of the method: as §1

USP5 = molecular target: T4, USP5 (UniProt P45974)
T4 sequence (whole entry): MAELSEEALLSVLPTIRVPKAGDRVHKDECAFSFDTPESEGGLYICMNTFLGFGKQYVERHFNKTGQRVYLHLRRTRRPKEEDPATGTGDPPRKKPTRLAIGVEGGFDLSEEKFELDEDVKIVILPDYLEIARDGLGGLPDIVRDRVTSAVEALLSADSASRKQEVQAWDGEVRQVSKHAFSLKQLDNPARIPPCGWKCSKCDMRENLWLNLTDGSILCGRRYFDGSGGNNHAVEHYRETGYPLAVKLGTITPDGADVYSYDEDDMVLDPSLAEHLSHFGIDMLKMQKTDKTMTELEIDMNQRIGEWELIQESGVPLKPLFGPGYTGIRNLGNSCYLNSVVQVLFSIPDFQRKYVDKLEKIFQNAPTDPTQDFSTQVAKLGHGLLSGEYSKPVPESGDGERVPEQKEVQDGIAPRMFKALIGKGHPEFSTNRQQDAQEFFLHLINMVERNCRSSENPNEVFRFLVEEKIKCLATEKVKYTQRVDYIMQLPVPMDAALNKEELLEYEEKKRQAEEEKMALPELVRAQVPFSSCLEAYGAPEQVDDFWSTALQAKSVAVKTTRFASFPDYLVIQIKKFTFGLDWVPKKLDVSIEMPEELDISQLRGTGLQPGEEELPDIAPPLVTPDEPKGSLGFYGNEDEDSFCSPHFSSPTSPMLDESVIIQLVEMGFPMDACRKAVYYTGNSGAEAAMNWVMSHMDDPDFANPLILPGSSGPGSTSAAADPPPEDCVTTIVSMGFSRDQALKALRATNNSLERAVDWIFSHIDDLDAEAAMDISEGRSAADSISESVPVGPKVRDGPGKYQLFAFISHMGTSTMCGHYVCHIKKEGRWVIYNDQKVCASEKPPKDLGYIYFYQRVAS
Summary of the method: as §1

USP54 = USP54 (UniProt Q70EL1)
Sequence of USP54 (Q70EL1 whole entry): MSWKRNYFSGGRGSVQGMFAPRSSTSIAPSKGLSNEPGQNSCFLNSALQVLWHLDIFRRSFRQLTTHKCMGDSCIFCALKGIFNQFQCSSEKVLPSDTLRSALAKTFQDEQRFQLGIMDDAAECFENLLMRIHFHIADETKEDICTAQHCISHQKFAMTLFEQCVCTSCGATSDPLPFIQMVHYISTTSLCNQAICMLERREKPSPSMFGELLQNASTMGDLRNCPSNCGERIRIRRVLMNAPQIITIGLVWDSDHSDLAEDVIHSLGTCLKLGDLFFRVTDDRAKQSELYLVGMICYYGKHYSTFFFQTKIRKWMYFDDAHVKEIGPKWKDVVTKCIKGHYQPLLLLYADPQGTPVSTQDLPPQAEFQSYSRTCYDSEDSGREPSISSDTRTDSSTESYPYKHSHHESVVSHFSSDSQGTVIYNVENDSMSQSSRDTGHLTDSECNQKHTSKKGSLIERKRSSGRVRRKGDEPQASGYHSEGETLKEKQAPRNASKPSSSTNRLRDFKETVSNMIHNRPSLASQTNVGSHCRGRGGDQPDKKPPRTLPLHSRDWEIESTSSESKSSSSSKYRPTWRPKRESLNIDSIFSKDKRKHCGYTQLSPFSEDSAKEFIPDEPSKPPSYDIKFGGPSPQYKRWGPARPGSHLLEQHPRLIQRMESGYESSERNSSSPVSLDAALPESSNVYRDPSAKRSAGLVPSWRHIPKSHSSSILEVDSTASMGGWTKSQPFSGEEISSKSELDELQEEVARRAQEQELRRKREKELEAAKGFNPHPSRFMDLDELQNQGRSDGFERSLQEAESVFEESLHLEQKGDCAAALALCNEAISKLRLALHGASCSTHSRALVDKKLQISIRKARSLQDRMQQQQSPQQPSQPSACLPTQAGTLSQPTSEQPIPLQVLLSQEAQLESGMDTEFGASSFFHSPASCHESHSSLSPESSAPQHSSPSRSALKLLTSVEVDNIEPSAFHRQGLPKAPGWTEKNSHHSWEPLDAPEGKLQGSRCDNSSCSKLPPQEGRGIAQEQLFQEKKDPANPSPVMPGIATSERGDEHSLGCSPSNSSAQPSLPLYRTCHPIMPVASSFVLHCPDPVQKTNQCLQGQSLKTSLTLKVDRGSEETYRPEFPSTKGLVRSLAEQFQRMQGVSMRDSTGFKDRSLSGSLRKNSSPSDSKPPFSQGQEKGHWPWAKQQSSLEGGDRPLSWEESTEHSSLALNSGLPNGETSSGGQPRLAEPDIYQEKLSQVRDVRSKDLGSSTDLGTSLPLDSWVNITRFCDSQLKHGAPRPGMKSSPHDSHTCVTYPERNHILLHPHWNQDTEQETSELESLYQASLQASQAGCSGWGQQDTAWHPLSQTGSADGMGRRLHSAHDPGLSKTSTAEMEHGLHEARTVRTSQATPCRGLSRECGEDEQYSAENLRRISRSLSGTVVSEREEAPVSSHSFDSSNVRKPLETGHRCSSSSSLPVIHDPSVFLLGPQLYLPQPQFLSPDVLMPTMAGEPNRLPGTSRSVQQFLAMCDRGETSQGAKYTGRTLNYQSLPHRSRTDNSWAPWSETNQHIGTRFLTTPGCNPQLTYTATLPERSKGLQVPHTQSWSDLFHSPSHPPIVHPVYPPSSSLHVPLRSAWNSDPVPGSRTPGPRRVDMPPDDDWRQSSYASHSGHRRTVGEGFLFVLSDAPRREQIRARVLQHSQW
Summary of the method: as §1

USP7 = USP7 (UniProt Q93009)
Sequence of USP7 (Q93009 whole entry, looked up): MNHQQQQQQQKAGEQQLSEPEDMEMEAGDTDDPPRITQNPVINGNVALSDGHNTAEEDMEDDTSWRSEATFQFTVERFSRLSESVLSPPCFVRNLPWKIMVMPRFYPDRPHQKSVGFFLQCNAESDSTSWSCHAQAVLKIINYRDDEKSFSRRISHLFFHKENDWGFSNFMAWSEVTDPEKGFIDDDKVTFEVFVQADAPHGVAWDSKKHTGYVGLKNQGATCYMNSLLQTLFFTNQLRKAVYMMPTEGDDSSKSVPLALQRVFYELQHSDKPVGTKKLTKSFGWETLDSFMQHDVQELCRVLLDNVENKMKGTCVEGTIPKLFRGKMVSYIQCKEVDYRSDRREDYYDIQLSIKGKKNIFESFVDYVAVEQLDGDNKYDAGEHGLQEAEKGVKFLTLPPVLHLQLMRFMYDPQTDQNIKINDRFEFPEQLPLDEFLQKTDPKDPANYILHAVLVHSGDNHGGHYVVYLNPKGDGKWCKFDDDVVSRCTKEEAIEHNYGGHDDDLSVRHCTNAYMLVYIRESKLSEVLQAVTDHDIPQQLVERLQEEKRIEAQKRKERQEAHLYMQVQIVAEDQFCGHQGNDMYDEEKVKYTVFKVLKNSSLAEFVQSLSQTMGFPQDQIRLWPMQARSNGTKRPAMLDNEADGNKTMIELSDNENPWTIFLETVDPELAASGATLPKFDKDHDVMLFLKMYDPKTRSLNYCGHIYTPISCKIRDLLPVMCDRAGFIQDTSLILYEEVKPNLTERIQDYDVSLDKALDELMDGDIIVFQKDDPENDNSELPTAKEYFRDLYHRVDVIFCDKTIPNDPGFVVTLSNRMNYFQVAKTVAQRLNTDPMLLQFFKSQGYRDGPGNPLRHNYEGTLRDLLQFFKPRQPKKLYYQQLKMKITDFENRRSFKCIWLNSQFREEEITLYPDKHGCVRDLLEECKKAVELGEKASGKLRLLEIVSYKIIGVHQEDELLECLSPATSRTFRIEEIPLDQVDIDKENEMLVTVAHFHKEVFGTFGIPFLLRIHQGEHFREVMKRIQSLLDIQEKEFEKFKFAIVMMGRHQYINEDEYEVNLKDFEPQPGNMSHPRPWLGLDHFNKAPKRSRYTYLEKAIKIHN
Summary of the method: as §1

USP8 = molecular target: T5, USP8 (UniProt P40818)
T5 sequence (whole entry): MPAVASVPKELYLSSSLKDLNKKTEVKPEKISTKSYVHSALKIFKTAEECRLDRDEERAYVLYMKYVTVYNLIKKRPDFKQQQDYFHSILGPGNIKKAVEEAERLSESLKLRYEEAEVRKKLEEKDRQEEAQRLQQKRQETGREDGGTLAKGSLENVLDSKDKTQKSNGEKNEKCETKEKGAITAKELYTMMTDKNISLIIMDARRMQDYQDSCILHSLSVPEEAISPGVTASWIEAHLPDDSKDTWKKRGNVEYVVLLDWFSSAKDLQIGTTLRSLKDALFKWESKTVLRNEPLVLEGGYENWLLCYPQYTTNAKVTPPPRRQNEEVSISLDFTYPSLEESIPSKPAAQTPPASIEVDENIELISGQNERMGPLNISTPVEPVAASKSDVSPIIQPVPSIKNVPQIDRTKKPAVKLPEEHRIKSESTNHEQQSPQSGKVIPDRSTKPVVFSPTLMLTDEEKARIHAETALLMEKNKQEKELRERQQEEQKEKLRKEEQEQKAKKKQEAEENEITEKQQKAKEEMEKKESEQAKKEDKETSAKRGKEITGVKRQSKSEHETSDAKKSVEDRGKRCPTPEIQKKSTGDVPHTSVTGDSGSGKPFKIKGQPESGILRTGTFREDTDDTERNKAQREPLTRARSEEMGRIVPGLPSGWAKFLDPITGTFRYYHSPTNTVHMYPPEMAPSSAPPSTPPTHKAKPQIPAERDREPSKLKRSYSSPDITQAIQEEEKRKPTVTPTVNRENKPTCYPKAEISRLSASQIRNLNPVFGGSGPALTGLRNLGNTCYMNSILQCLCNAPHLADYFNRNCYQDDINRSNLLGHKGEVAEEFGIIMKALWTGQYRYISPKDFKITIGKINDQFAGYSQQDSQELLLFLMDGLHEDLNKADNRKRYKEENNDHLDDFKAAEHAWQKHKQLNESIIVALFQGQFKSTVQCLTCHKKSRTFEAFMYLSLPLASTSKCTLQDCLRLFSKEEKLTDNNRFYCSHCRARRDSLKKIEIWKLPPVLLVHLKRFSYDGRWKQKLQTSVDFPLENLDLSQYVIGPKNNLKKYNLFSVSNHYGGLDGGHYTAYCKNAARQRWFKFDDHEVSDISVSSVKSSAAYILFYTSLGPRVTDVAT
Summary of the method: as §1

Measured: log2 ratio of Biotin-Ahx-Ub-VS probe labelling

O=C(CCl)N1CCC(=C(F)CO)C1
inactive: USP42 0.374 | USP46 0.0599 | USP47 0.0525 | USP48 0.0406 | USP5 0.108 | USP54 0.0848 | USP7 0.0769 | USP8 0.0438
